HCMV inh: inhibitors of human cytomegalovirus; HFF cells, HCMV-luciferase reporter, 72 h; stronger effect = lower value; activity change, negative = inhibition, % at 57.5 µM; 410,000 tested, 4.5% active; AID 1259415; in the data active = activity change below about -60%; inconclusive = no clear call, values can overlap the other calls; inactive = above about -39%; note: % is set by controls: 0 for no effect and ±100 for the full control effect
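Steps: HFFs plated, 16 h 37C; compounds added; HCMV-luciferase added to MOI 1 PFU/cell; 72 h 37C; OneGlo reagent, 5 min room temperature; luminescence read, normalized to controls.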
Sm TGR block: blocks Schistosoma mansoni thioredoxin glutathione reductase | purified TGR, DTNB reduction, TNB absorbance 405 nm | Potency, µM (titrated, usually from 114 µM), without a hit: at the top dose activity change, negative = inhibition, hits mostly inhibitors | 360,000 tested, 3% active | AID 485364; note: potency is the fitted concentration of half-maximal effect; % is set by controls: 0 for no effect and ±100 for the full control effect; nearly all actives have a fitted effect of over 60% in size
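TGR 20 nM + NADPH 100 uM (dispensed conc.), cpd preinc 15 min RT; start with NADPH (500 uM addition) then DTNB (15 mM addition). Kinetic TNB absorbance, 405 nm filter. Four-parameter Hill fit across titration.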
Pf growth 96h: P. falciparum growth inhibition at 96 hours; P. falciparum luciferase reporter growth, 96 h; Potency, µM (titrated, usually from 28.7 µM), without a hit: at the top dose activity change, negative = inhibition, most hits filed as inhibitors; 320,000 tested, 6.9% active; AID 504834; note: potency is the fitted concentration of half-maximal effect; % is set by controls: 0 for no effect and ±100 for the full control effect
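Cell-based qHTS: luciferase-tagged P. falciparum in erythrocytes (2% hematocrit, 0.05% parasitemia final) incubated with compounds for 96 hours, 37 C, 5% CO2; luciferase detection reagent then added and luminescence measured.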
Pf growth 48h: P. falciparum growth inhibition at 48 hours (one generation). P. falciparum luciferase growth in erythrocytes, 48 h. Potency, µM (series often up to 28.7 µM), without a hit: top-dose activity change, negative = inhibition, most hits filed as inhibitors. 310,000 tested, 5.9% active. AID 504832; note: potency is the fitted concentration of half-maximal effect; % is set by controls: 0 for no effect and ±100 for the full control effect
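Luciferase-expressing P. falciparum in infected erythrocytes (2% hematocrit, 0.1% parasitemia final) in RPMI 1640/0.5% Albumax were exposed to compound for 48 hours at 37 C, 5% CO2; growth read as luminescence.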
SARS PLP yeast: inhibitors of SARS-CoV papain-like protease in yeast; S. cerevisiae expressing SARS-CoV PLpro, growth rescue; AID 485353; 330,000 tested, 0.19% active; Potency, µM (series often up to 32.9 µM), without a hit: top-dose activity, positive = growth rescue, most hits filed as activators; calls by dose curve; note: potency is the fitted concentration of half-maximal effect; 0% is about no effect; nearly all actives have a fitted effect of over 55% in size
HCV inh: blocks hepatitis C virus; Potency, µM (top dose mostly 41.8 µM), for inactives: at the top dose activity change, negative = inhibition, actives largely listed as inhibitors; Huh7.5.1 HCVcc-Cre infection, luciferase reporter, 44 h; 340,000 tested, 3.4% active; note: potency is the fitted concentration of half-maximal effect; % is set by controls: 0 for no effect and ±100 for the full control effect
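After 44 h co-culture of compound, cells and HCVcc-Cre (~0.5 moi), substrate is added for 15 min at room temperature and luciferase measured over 15 sec. Cells were seeded at 1,000/well and pre-cultured 4 h.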
Active calls of the source: *; i = inactive; u = inconclusive; x = no result shown; + = active, no number; ! = not active in a repeat; [ ] = dose if it differs, or a comment. This is a sample that favours compounds with a hit; in the whole collection about 15% have one here. Unless noted, calls come from the whole dose curve; as a rule, active = well fitted curve in the direction sought with a large enough effect; inconclusive = small, poorly fitted or top-dose-only effect, or another doubt; inactive = no such curve, though single readings can be large; an effect the other way counts as inactive or inconclusive.

SMILES	HCMV inh	Sm TGR block	Pf growth 96h	Pf growth 48h	SARS PLP yeast	HCV inh
O=c1cc(O)c2sc(Nc3ccc(Cl)c(F)c3)nc2[nH]1	-77*	0%	5.9µM*	1.7µM*	1%	u
CCOC(=O)CN1CCC(c2cc(-c3ccc(Cl)cc3)n[nH]2)CC1	-3	-8%	u	-3%	0%	-18%
O=C(c1ccc(Cn2cc(Cl)c([N+](=O)[O-])n2)cc1)N1CCN(Cc2ccccc2)CC1	-3	-27%	66%	32%	0%	11µM*
COc1ccc(C(=O)Nc2ccccn2)cc1S(=O)(=O)N1CCOCC1	24	-33%	-26%	45%	0%	3%
C/C(=N\NS(=O)(=O)c1ccc(Cl)cc1)c1ccc(O)cc1	35	-18%	25%	0%	-10%	u
Cc1nc2ccc3nc(NC(=O)c4ccc5c(c4)OCCO5)sc3c2s1	-106*	-4%	x	78%	-9%	u
CCOC(=O)c1cnn(-c2ccc(Cl)cc2)c1C1CCN(C(=O)OC(C)(C)C)CC1	-24	-5%	-29%	x	-7%	13µM*
C=CCN1C[C@H](COC(=O)c2cccc(C)c2)Oc2cccc(F)c2S1(=O)=O	2	x	x	x	x	x
Cc1cccc(OC(=O)NCCOC(=O)N(O)c2ccc(Cl)cc2)c1	-29	-1%	7.4µM*	62%	29%	26%
COc1ncccc1-c1cc2nc(NCCCN(C)C)n(C)c(=O)c2s1	45	x	x	x	x	x
CC(C)=NNc1nc2c(c(=O)[nH]c(=O)n2C)n1CCc1ccccc1	u	-15%	-9%	-11%	0%	u
Cc1ccc(S(=O)(=O)N2CCCN(Cc3nc4ccccc4c(=O)[nH]3)CC2)cc1	1	45µM*	-14%	u	2%	9%
Cc1ccc(C(C#N)c2ccc3c(C(F)(F)F)cc(C(F)(F)F)nc3n2)cc1 (stereo unspecified)	-99*	3%	1.7µM*	u	2%	10µM*
COc1cccc(-c2nn(-c3ccc(C)cc3)cc2C(=O)N2CCc3cc(OC)c(OC)cc3C2)c1	21	-9%	u	9.3µM*	-20%	u
COc1ccc(CCNC(=O)CSC2=Nc3ccccc3C3=NC(CCC(=O)NCc4ccccc4)C(=O)N23)cc1OC (stereo unspecified)	-25	6%	x	x	x	x
Cc1cc(C)c(NC(=O)CN2C(=O)NC3(CCc4ccccc43)C2=O)c(Cl)c1 (stereo unspecified)	-14	x	x	x	3%	-12%
O=C(CCNC(=O)c1ccco1)Nc1ccc(Cl)cc1F	u	9%	31%	9%	0%	22%
COc1cccc(N2CCc3c(C)nc4ccc(Cl)cc4c32)c1	-22	1%	12µM*	13µM*	-2%	u
Cc1oc2ccc(O)c(CN3CCCC3)c2c1C(=O)Nc1ccccc1	-33	-7%	x	x	x	x
COc1ccc(Cl)cc1NC(=O)CN(C)C(=O)c1ccc(-n2cncn2)cc1	-2	x	x	x	-15%	0%
CCc1ccc(NC(=O)C2CCN(S(=O)(=O)c3ccc4[nH]c5c(c4c3)CCCCC5)CC2)cc1	+	2%	x	x	x	x
O=C1c2ccccc2C(=O)N1N(c1ccccc1)c1ccccc1	-26	x	x	x	x	21%
O=C(NNc1ccccc1)c1ccc(Cl)c(Cl)c1	-77*	x	x	x	x	u
CC(C)n1ncc2c(C(=O)Nc3cccc(C#N)c3)cc(C3CC3)nc21	-91*	-2%	5.2µM*	6.6µM*	7%	11µM*
CNS(=O)(=O)c1cc(-c2nnc(Nc3cc(C)ccc3C)c3ccccc23)ccc1C	-78*	1%	x	x	x	x
SMILES	HCMV inh	Sm TGR block	Pf growth 96h	Pf growth 48h	SARS PLP yeast	HCV inh
O=C(Nc1ccc([N+](=O)[O-])cc1)C1CC1(c1ccccc1)c1ccccc1 (stereo unspecified)	35	-3%	u	12µM*	20%	u
CCNC(=S)N(Cc1ccc2c(c1)OCO2)C1CC(=O)N(c2ccc(OC)cc2)C1=O (stereo unspecified)	-23	0%	u	u	7%	u
Cn1ccc2c(/C=C/c3ccc(F)cc3)cc3c(c21)C1CCC3O1 (stereo unspecified)	-16	x	x	x	x	x
COc1ccc2nc3oc(C(=O)NC4CCN(Cc5ccccc5)CC4)cc3cc2c1	-16	-9%	46%	u	5%	u
Cc1ccc2sc(NC(=O)CSc3nc(C)cc(C)c3C#N)nc2c1	56	0%	i	54%	0%	-18%
Clc1ccc(-c2noc(COc3ccccc3)n2)cc1	-27	-27%	27%	55%	4%	-25%
CN(c1ccc(Br)cc1)S(=O)(=O)c1ccc2[nH]cc(C(=O)NCCN3CCOCC3)c(=O)c2c1	u	-16%	u	u	-1%	-3%
CCCCN1CC(COCc2ccccc2)Oc2cccc(OCCN3C(=O)[C@@H]4[C@H](C3=O)C3C=C[C@H]4C3)c2S1(=O)=O (stereo partly specified)	-34	x	x	x	x	10µM*
Cc1ccc(C(=O)N[C@@H](C)CN2C3=NC[C@H](Cc4ccccc4)N3C[C@H]2Cc2ccc(O)cc2)cc1Br	x	u	1.3µM*	2.1µM*	4%	-8%
CCOc1ccc2nc(NC(=O)CSc3nc4c(c(=O)n(C)c(=O)n4C)n3C(C)C)sc2c1	-1	0%	12µM*	0%	-4%	u
COc1ccc(-c2noc(N3CCCC(C(=O)Nc4ccc(C(C)=O)cc4)C3)n2)cc1 (stereo unspecified)	50	4%	u	u	-1%	u
Nc1ccc(C2(c3ccc(N)cc3)c3ccccc3C(=O)c3ccccc32)cc1	11	x	x	x	x	-7%
O=C(Nc1ccc2c(c1)OCO2)C1CC(=O)N(c2ccc(F)cc2)C1 (stereo unspecified)	97	-1%	u	-12%	0%	-2%
Cc1nn(-c2cccc(C(F)(F)F)c2)c(Cl)c1/C=N/Nc1cccc(C(=O)O)c1	152	-3%	i	257%	-37%	0%
COc1cc(C2Nc3ccc4ccccc4c3C3=C2C(=O)CC(C)(C)C3)ccc1OCC(=O)O (stereo unspecified)	12	-23%	0.93µM*	u	-4%	13%
Cc1ccc(-c2nnc(Nc3ccc(F)cc3)c3ccccc23)cc1S(=O)(=O)NC(C)C	-14	10%	x	x	x	x
O=C(Nc1cccc2ccccc12)OC1C=CS(=O)(=O)C1 (stereo unspecified)	-70*	-14%	-49%	-73%	3%	u
O=C1CC(N2CCN(Cc3ccccc3)CC2)C(=O)N1c1ccccc1 (stereo unspecified)	123	u	324%	10%	-5%	9%
O=C(COc1ccccc1)N1N=C(c2cccnc2)CC1(O)C(F)(F)F (stereo unspecified)	23	10%	0.93µM*	u	19%	19%
CCc1ccccc1-n1nnnc1SCC(=O)Nc1cc(C)on1	9	34%	9.3µM*	-22%	1%	-11%
O=[N+]([O-])c1ccc(COc2ccc(CN3CCCC3)cc2)cc1	-8	x	x	x	x	u
CCC(COC)NCc1cn(-c2ccc(OC)cc2)nc1-c1cccc(F)c1 (stereo unspecified)	u	-3%	u	12µM*	-2%	-4%
CC1Cc2cc(S(=O)(=O)CCC(=O)Nc3ccc(F)cc3Cl)ccc2N1C(=O)C1CC1 (stereo unspecified)	26	1%	x	x	x	x

Screening results from PubChem.
